In PubChem BioAssay (NCI):
Compounds without any hit were thinned out: in the full panel of roughly 83,000, 20% have a hit.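 Activity criterion: percent growth below 10, measured after cells in 96-well plates were exposed to a single compound concentration for 48 hours.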 Unmarked numbers belong to inactive results. Activity calls are given as the source filed them.

test system: BT-549 breast; assay: NCI-60 one-dose screen, 48 h (100 = growth as untreated, 0 = no growth, -100 = all killed); conditions: 10 µM unless noted
Procedure: Growth inhibition of the BT-549 human tumor cell line is measured as a screen for anti-cancer activity. Cells are grown in 96 well plates and exposed to the test compound for 48 hours. Compounds are tested at a single concentration, which is 10^-5 M for most compounds. The reported endpoint is percent growth (GI% or GIPRCNT), where numbers from 0 - 100% represent growth inhibition, and numbers from -100% - 0 represent cell death. For example, a value of 40 represents 60% growth inhibition. A value of 0 means no net growth occurred over the course of the experiment. A value of -40 indicates 40% of cells at the beginning of the experiment died by the end of the experiment. A value of -100 means all cells are dead at the end of the experiment.
NCI-60 Human Tumor Cell Lines Screen was performed using the standard one-dose NCI protocol, which is described in more detail at https://dtp.cancer.gov/discovery_development/nci-60/default.htm.
Compounds with GIPRCNT values below 10 were considered active. Activity score was based on GIPRCNT using the following formula: […]
Score is 0 for GIPRCNT values of 100 or above, 50 for GIPRCNT values of 0, and 100 for GIPRCNT values of -100.

First: S=c1nc2[nH]c3ccccc3c2n[nH]1
Second: S=c1nc(-c2ccccn2)c(-c2ccccn2)n[nH]1
The growth of the first is higher: 102% for the first, 101% for the second.

Going from `CC(=O)c1cccc(NS(=O)(=O)c2ccc(C)cc2)c1` to `CS(=O)(=O)c1ccc(/C=C\C(=O)O)cc1`, the growth rises from 74.8% to 102%.

Going from `Cc1cc2nc(C)c(C)nc2cc1C` to `CCOc1ccc2c(c1)c(C)cc(C)[n+]2CC`, the growth falls from 100% to 33.8%.

Compared with `CCOC(=O)C(C#N)=C1CCN(C)CC1`, `CCOC(=O)c1cc(C)[nH]c(=O)c1C#N` is lower in growth: 103% for the first, 92.9% for the second.

Compared with `Nc1ccn(C2CC(N)C(CO)O2)c(=O)n1` (stereo not given), `CCNC(=O)Oc1ccc[nH]c1=O` is higher in growth: 71.8% for the first, 110% for the second.

First: O=[n+]1ccn([O-])c2ccccc21
Second: O=C(O)Cc1cccc2ccccc12
The growth of the first is lower: 92.5% for the first, 107% for the second.

Going from `C#CCSc1nnnn1-c1ccccc1` to `CSc1cnc2ccccc2n1`, the growth rises from 76.8% to 94.6%.

Going from `Oc1ccc2ccccc2c1CN1CCOCC1` to `COc1cccc2c1Cc1ccccc1-2`, the growth rises from 103% to 106%.

Going from `OCCOc1ccc(-c2cc(-c3ccccn3)nc(-c3ccccn3)c2)cc1` to `Cn1/c(=N\N=C\c2ccccc2OCCO)sc2ccccc21`, the growth rises from 15.9% to 102%.

Compared with `Nc1nc2nnc(-c3ccccc3)c(-c3ccccc3)n2n1`, `Cc1cc(Cc2ccccc2)c(O)c(Cc2ccccc2)c1` is lower in growth: 103% for the first, 84.1% for the second.

First: CC1CN(CCO)CC(C)O1 (stereo not given)
Second: NC(=O)NCCO
The growth of the first is higher: 108% for the first, 101% for the second.

Compared with `O=c1cc(C(F)(F)F)[nH]c(=S)[nH]1`, `NS(=O)(=O)c1cc(=O)[nH]c(=O)[nH]1` is lower in growth: 122% for the first, 107% for the second.

Compared with `CSCCC(NC(=O)C(Cl)Cl)C(=O)O` (stereo not given), `O=C(O)Cc1ccccn1` is lower in growth: 102% for the first, 101% for the second.

Compared with `Oc1cc(O)c2c(c1)O[C@H](c1ccc(O)c(O)c1)[C@@H](O)C2`, `N#C/C(=C\c1ccc2c(c1)OCO2)c1ccccc1` is lower in growth: 100% for the first, 65.2% for the second.

First: CCCCN(C(=O)CC)c1ccccc1
Second: CC1(c2ccccc2)CO1 (stereo not given)
The growth of the first is lower: 104% for the first, 112% for the second.

First: CCOc1ccc(C(=O)O)cc1
Second: CC(=O)C[n+]1ccc(C)cc1Sc1ccccc1C
The growth of the first is higher: 96.7% for the first, 90% for the second.

Compared with `CC(C)N1CC(=O)N2CSCC2C1=O` (stereo not given), `O=C1NC(=O)C(c2ccccc2)O1` (stereo not given) is lower in growth: 110% for the first, 99.6% for the second.

Compared with `CNc1ccccc1C(=O)N/N=C/C=C/c1ccccc1`, `O=C1CSc2ccccc2N1` is higher in growth: 47.3% for the first, 117% for the second.

First: CN(C)c1ncnc2c1cnn2C
Second: COc1cc(N)c2ncccc2c1Cl
The growth of the first is higher: 99.9% for the first, 87.5% for the second.

Work on `CCCCNc1ccc(-c2ccc(NCCCC)cc2)cc1` yielded a growth of 31.1%.

With `CCOC(=O)N[C@H]1CCc2cc(OC)c(OC)c(OC)c2-c2ccc(SC)c(=O)cc21` the growth was -9.25% (active).
